Test results from PubChem BioAssay (Tox21).
Inconclusive results are not listed. Active and inactive are the calls of the source. Unless noted, calls come from the whole dose curve; as a rule, active = well fitted curve in the direction sought with a large enough effect in the repeat runs; inconclusive = weak or mixed curves; inactive = no such curve, though single readings can be large; an effect the other way counts as inactive or inconclusive.

Legend:
[1] = qHTS assay to identify small molecule antagonists of the estrogen related receptor (ERR) signaling pathway from Tox21 library - cell viability counter screen (AID 1224834); note: nearly all actives have a fitted effect of over 30% in size
In short: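 CellTiter-Fluor fluorescence measured; ERR cells; 17.5 h compound incubation at 37 C; 30 min reagent step.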

[2] = biological target: Luciferin 4-monooxygenase (Photinus pyralis) (UniProt P08659); experiment: qHTS assay to identify small molecule inhibitors of firefly luciferase (AID 1224835); note: nearly all actives have a fitted effect of over 25% in size
In short: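 Inhibition of purified Photinus luciferase is measured by luminescence. Substrate levels (D-luciferin, ATP) sit at their KM values. Each compound is tested in a concentration series.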

[3] = qHTS assay to identify small molecule agonists of the constitutive androstane receptor (CAR) signaling pathway - cell viability counter screen (AID 1224836); note: nearly all actives have a fitted effect of over 45% in size
In short: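 HepG2 cells stably carrying hCAR and a CYP2B6-2.2kb reporter; 15-concentration compounds plus PK11195 (final 0.75 uM), 23 hr at 37 C/5% CO2. Viability read by CellTiter-Fluor fluorescence.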

[4] = qHTS assay to identify small molecule antagonists of the constitutive androstane receptor (CAR) signaling pathway - cell viability counter screen (AID 1224837); note: nearly all actives have a fitted effect of over 45% in size
In short: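 Using CellTiter-Fluor, viability is scored in HepG2 cells stably carrying hCAR and a 2.2kb CYP2B6 reporter after 23 hr compound exposure across 15 concentrations, with CITCO present at 50 nM.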

[5] = biological target: Nuclear receptor subfamily 1 group I member 3 (Homo sapiens) (UniProt Q14994); experiment: qHTS assay to identify small molecule antagonists of the constitutive androstane receptor (CAR) signaling pathway (AID 1224838);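 note: HepG2 cells stably expressing hCAR with CYP2B6 luciferase reporter stimulated by CITCO; nearly all actives have a fitted effect of over 40% in size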
In short: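 Reporter luminescence was quantified after 24 h exposure of hCAR/CYP2B6-2.2kb double-stable HepG2 cells to compounds at 15 concentrations in the presence of 50 nM CITCO final.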

[6] = biological target: Nuclear receptor subfamily 1 group I member 3 (Homo sapiens) (UniProt Q14994); experiment: qHTS assay to identify small molecule agonists of the constitutive androstane receptor (CAR) signaling pathway (AID 1224839);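 note: HepG2 cells stably carrying human CAR and a CYP2B6 luciferase reporter; nearly all actives have a fitted effect of over 15% in size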
In short: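 HepG2 cells stably co-transfected with hCAR and a CYP2B6-2.2kb luciferase reporter; compounds at 15 concentrations with 0.75 uM PK11195 present. After 24 hr at 37 C, luciferase read by ONE-Glo luminescence.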

[7] = qHTS assay to identify small molecule antagonists of the estrogen related receptor signaling pathway with the pleiotropic PPARgamma coactivator (PGC) from Tox21 10K library - cell viability counter screen (AID 1224840; active = well fitted cell-killing curve with a large enough effect in the repeat runs, not every such curve was filed as active; note: nearly all actives have a fitted effect of over 40% in size)
In short: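 Here the PGC/ERR cells serve as a cytotoxicity control: they are exposed to compounds for 17.5 hours at 37 C, and live-cell signal is quantified using CellTiter-Fluor fluorescence.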

[8] = qHTS assay to identify small molecule antagonists of the estrogen related receptor signaling pathway with the pleiotropic PPARgamma coactivator (PGC) from Tox21 10K library (AID 1224841; call rule not given here; note: actives are mostly falling curves and most rising ones were filed inactive; nearly all actives have a fitted effect of over 50% in size)
In short: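 Each well held 2,000 PGC/ERR cells, pre-incubated six hours (37 C, 5% CO2). Test substances in DMSO were added by pin tool and left for 18 h at 37 C before luciferase detection by One-Glo.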

[9] = qHTS assay to identify small molecule agonists of the estrogen related receptor signaling pathway with the pleiotropic PPARgamma coactivator (PGC) from Tox21 10K library (AID 1224842); note: nearly all actives have a fitted effect of over 15% in size
In short: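 Luminescence from One-Glo (30 min, room temperature) measured after PGC/ERR cells had 18 h at 37 C with pinned compound (23 nL in DMSO). Cells had been seeded at 2,000 per well and pre-incubated 6 h.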

[10] = biological target: Thyrotropin receptor (Homo sapiens) (UniProt P16473); experiment: qHTS assay to identify small molecule agonists of the thyroid stimulating hormone receptor (TSHR) signaling pathway (AID 1224843; calls by dose curve; note: nearly all actives have a fitted effect of over 45% in size)
In short: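 HEK293 cells stably bearing the thyrotropin receptor were plated at 800 cells/well and challenged with compound (30 min, RT). Accumulated cAMP was quantified via cAMP-d2 competing for cryptate-tagged antibody.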

[11] = qHTS assay to identify small molecule agonists of the hypoxia (HIF-1) signaling pathway - cell viability counter screen (AID 1224844; calls by dose curve; note: nearly all actives have a fitted effect of over 50% in size)
In short: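 Multiplexed with the HRE beta-lactamase assay, this viability read used CellTiter-Glo luminescence (30 min, RT) on HRE-bla ME-180 cells treated 17 hrs with compounds in 0.5% dialyzed FBS medium.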

[12] = qHTS assay to identify small molecule agonists of H2AX (AID 1224845; active = well fitted activation curve with a large enough effect in the signal ratio in the repeat runs, not every such curve was filed as active; the % refers to the signal ratio)
In short: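 Phospho-H2AX Ser139 measured by HTRF (ex 320 nm; em 665 and 620 nm) after 24 hr antibody incubation. Compounds, 15 concentrations, 0.76% DMSO, were applied to CHO-K1 cells for 3hr at 37C before lysis.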

[13] = qHTS assay to identify small molecule agonists of the hypoxia (HIF-1) signaling pathway (AID 1224846; active = well fitted activation curve with a large enough effect in the signal ratio in the repeat runs, not every such curve was filed as active; the % refers to the signal ratio)
In short: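 Hypoxia-pathway activation was scored as increased beta-lactamase from an HRE-controlled reporter in ME-180 cells; plated at 2,000 cells per well with 0.5% dialyzed FBS, they were exposed 17 hrs to compounds and then given CCF4-AM.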

[14] = qHTS assay to identify small molecule agonists of H2AX - cell viability counter screen (AID 1224847; calls by dose curve;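 note: wild-type CHO-K1 cells; top concentration of the series differs between compounds; nearly all actives have a fitted effect of over 30% in size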)
In short: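 CHO-K1 cells plated overnight at 37C, then exposed 3 h at 37C to compounds at 15 concentrations (0.76% DMSO final). Viability by CellTiter-Glo luminescence after 30 min at room temperature.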

[15] = qHTS assay to identify small molecule agonists of the estrogen related receptor (ERR) signaling pathway from Tox21 library (AID 1224849; calls by dose curve; note: nearly all actives have a fitted effect of over 15% in size); conditions: ERR reporter cell line, ONE-Glo luciferase, 18 h; at 92.4 µM (top of the series) unless noted
In short: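 Six hours post-seeding at 37 C/5% CO2, ERR cells receive DMSO-solubilised compounds; after 18 h at 37 C, ONE-Glo reagent is applied and luminescence recorded.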

[16] = qHTS RealTime-Glo MT Cell Viability Assay in HepG2 cells - 24 hour (AID 1224867); note: nearly all actives have a fitted effect of over 50% in size
In short: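 HepG2 suspension premixed with RealTime-Glo reagents is plated at 600 cells per well and left 5 h at 37 C/5% CO2. Compounds in DMSO then go in, and bioluminescence reflecting viable cell number is recorded over 40 h.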

[17] = qHTS RealTime-Glo MT Cell Viability Assay in HEK293 cells - 32 hour (AID 1224868); note: top concentration of the series differs between compounds; nearly all actives have a fitted effect of over 50% in size
In short: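 Reads taken at 0, 8, 16, 24, 32 and 40 h from the same wells. HEK293 cells (600/well) carried RealTime-Glo reagents from seeding, with compound added after a 5 h settle at 37 C.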

[18] = A CellTox Green Cytotoxicity Assay to monitor cytotoxicity in HEK293 cells - 0 hour (AID 1224869); note: nearly all actives have a fitted effect of over 50% in size
In short: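 Seeding of HEK293 cells together with cytotoxicity dye preceded a 5 h incubation at 37 C/5% CO2. Test compounds in DMSO were then added and fluorescence monitored across 40 h.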

[19] = qHTS assay to identify small molecule antagonists of the estrogen related receptor (ERR) signaling pathway from Tox21 library (AID 1224848); note: nearly all actives have a fitted effect of over 50% in size
In short: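 Reading was by luminescence 30 min after ONE-Glo addition. Before that, ERR cells at 2,000 per well had rested 6 h at 37 C/5% CO2 and then received pin-tooled compounds in DMSO for 18 h at 37 C.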
% is set by controls: 0 for no effect and ±100 for the full control effect.

Thyrotropin receptor (Homo sapiens), sequence (P16473 whole entry, looked up): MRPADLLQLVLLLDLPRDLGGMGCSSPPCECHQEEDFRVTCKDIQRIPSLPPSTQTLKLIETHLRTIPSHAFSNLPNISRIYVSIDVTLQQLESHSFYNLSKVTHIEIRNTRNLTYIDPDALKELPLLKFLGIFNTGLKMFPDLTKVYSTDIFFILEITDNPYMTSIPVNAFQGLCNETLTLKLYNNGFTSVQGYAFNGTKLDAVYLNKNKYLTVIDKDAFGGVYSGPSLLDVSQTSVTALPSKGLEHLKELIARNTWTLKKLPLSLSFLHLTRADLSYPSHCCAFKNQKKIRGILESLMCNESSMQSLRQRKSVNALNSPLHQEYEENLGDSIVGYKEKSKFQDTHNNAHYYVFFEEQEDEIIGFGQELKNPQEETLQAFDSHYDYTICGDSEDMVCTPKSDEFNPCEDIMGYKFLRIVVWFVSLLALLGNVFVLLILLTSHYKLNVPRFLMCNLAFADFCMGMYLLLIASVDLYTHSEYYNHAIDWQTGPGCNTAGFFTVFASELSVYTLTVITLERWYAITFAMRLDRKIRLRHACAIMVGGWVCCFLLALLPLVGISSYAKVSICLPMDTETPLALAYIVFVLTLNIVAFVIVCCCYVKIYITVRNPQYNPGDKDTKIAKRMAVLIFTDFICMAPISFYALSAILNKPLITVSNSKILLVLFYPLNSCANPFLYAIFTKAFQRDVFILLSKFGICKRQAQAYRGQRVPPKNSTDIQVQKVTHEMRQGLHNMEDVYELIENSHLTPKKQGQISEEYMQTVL
Nuclear receptor subfamily 1 group I member 3 (Homo sapiens), sequence (Q14994 whole entry, looked up): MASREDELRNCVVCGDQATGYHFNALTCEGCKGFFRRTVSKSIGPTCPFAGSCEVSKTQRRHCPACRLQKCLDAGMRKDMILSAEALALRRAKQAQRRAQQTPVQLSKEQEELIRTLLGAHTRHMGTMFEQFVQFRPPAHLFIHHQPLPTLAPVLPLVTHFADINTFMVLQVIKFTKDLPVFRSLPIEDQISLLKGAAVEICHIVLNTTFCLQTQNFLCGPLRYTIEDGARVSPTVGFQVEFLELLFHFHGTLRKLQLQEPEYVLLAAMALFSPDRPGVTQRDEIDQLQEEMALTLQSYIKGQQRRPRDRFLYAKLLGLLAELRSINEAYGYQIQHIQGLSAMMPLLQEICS
Luciferin 4-monooxygenase (Photinus pyralis), sequence (P08659 whole entry, looked up): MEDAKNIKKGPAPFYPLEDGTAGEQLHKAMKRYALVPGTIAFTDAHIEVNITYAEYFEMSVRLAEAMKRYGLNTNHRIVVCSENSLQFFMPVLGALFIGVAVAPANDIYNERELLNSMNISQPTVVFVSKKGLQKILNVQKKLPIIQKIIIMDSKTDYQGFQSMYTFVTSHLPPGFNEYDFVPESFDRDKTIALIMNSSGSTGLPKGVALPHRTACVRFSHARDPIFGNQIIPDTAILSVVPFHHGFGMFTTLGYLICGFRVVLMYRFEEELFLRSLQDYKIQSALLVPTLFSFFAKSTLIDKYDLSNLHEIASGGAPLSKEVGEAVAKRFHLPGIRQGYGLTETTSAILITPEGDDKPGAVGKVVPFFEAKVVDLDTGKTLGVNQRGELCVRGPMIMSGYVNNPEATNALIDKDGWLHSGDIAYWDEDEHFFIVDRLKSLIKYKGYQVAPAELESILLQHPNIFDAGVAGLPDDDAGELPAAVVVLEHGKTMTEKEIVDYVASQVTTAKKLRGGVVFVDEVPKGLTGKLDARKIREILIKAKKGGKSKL

Cc1cc2c(cc1S(N)(=O)=O)S(=O)(=O)CCC2
inactive: Potency [1] | Potency [2] | Potency [3] | Potency [4] | Potency [5] | Potency [6] | Potency [7] | Potency [8] | outcome [9] | Potency [10] | Potency [11] | outcome [12] | outcome [13] | Potency [14] | activity change, positive = activation [15] 2.29% [at 42.5 µM] | Potency [16] | Potency [17] | Potency [18]

C=COCC1CCC(CO)CC1 (centres undefined)
inactive: Potency [1] | Potency [2] | Potency [3] | Potency [4] | Potency [5] | Potency [6] | Potency [7] | Potency [8] | outcome [9] | Potency [10] | Potency [11] | outcome [12] | outcome [13] | Potency [14] | Potency [19] | activity change, positive = activation [15] 2.36% | Potency [16] | Potency [17] | Potency [18]

OC1CCCCC1c1ccccc1 (centres undefined)
inactive: Potency [1] | Potency [2] | Potency [3] | Potency [4] | Potency [5] | Potency [6] | Potency [7] | Potency [8] | outcome [9] | Potency [10] | Potency [11] | outcome [12] | outcome [13] | Potency [14] | Potency [19] | activity change, positive = activation [15] 0.961% | Potency [16] | Potency [17] | Potency [18]

COC(=O)CCSCCC(=O)OC
inactive: Potency [1] | Potency [2] | Potency [3] | Potency [4] | Potency [5] | Potency [6] | Potency [7] | Potency [8] | outcome [9] | Potency [10] | Potency [11] | outcome [12] | outcome [13] | Potency [14] | Potency [19] | activity change, positive = activation [15] 1.8% | Potency [16] | Potency [18]

C[N+](C)(C)CC(O)CC(=O)[O-] (centres undefined)
inactive: Potency [1] | Potency [2] | Potency [3] | Potency [4] | Potency [5] | Potency [6] | Potency [7] | Potency [8] | outcome [9] | Potency [10] | Potency [11] | outcome [12] | outcome [13] | Potency [14] | activity change, positive = activation [15] 3.63% [at 42.5 µM] | Potency [16] | Potency [17] | Potency [18]

CC(C)NCCCC1(C(N)=O)c2ccccc2-c2ccccc21
inactive: Potency [1] | Potency [2] | Potency [3] | Potency [4] | Potency [5] | Potency [6] | Potency [7] | Potency [8] | outcome [9] | Potency [10] | Potency [11] | outcome [12] | outcome [13] | Potency [14] | Potency [19] | activity change, positive = activation [15] 9.55% [at 42.5 µM] | Potency [16] | Potency [17] | Potency [18]

CO[C@]12C[C@@H](COC(=O)c3cncc(Br)c3)CN(C)[C@@H]1Cc1cn(C)c3cccc2c13
inactive: Potency [1] | Potency [2] | Potency [3] | Potency [4] | Potency [5] | Potency [6] | Potency [7] | Potency [8] | outcome [9] | Potency [10] | Potency [11] | outcome [12] | outcome [13] | Potency [14] | activity change, positive = activation [15] 6.2% [at 42.5 µM] | Potency [16] | Potency [17] | Potency [18]
